Only a selection was taken, and hits are over-represented in it overall.
NPSR antagonist: qHTS Assay for Antagonists of the Neuropeptide S Receptor: cAMP Signal Transduction | Q6W5P4 | hit rate 1% among 220,000 | CHO-NPSR cells, cAMP TR-FRET, antagonist mode | Potency, µM (titrated, usually from 38.3 µM), for inactives: at the highest dose activity change, negative = inhibition, usual class: inhibitors; note: nearly all actives have a fitted effect of over 50% in size
GoLoco inh red: qHTS Assay for Inhibitors of RGS12 GoLoco Motif Activity (Red Fluorophore) | hit rate 0.44% among 230,000 | Guanine nucleotide-binding protein G(i) subunit alpha-1 (Homo sapiens), P63096 | Potency, µM (series often up to 61.6 µM), inactives show top-dose activity, negative = inhibition, actives largely listed as inhibitors | Gai1:RGS12 GoLoco peptide FP, rhodamine, 10 min; active = well fitted inhibition curve with a large enough effect, not every such curve was filed as active; inactive = no such curve, though single readings can be large or run the other way; note: nearly all actives have a fitted effect of over 30% in size
MBNL1-CUG inh: qHTS Assay for Inhibitors of MBNL1-poly(CUG) RNA binding; TR-FRET MBNL1-His/biotin-(CUG)12 binding, 665/545 ratio; hit rate 0.036% among 280,000; Potency, µM (top dose mostly 57.5 µM), without a hit: at the top dose activity change, negative = inhibition, actives largely listed as inhibitors; active = well fitted inhibition curve with a large enough effect in the signal ratio, with a control signal flat, not every such curve was filed as active; inconclusive = small, poorly fitted or top-dose-only effect, or effect the other way, or a change in a side signal; inactive = no such curve, though single readings can be large or run the other way; the % refers to the signal ratio
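TR-FRET between His-tagged MBNL1 and biotin-(CUG)12 RNA, detected with Tb anti-His antibody (0.055 ng/ul) and streptavidin-XL665 (5 nM), 60 min at room temperature. Compounds titrated 92 nM to 58 uM; 665/545 nm ratio normalized to buffer and complex controls.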
IMPase Li cell: qHTS Assay for Identifying the Cell-Membrane Permeable IMPase Inhibitors: Potentiation with Lithium; AID 1457, 2008; CHO-M1 cells, IP1 TR-FRET (IP-One), carbachol + lithium; hit rate 0.35% among 210,000; Potency, µM (highest dose often 59.4 µM), inactives show top-dose activity, negative = IMPase inhibition, actives largely listed as inhibitors;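 note: IP1 builds up when IMPase is blocked and the TR-FRET signal falls; plate controls were basal vehicle for no effect and high inhibitor control for full effect; nearly all actives have a fitted effect of over 50% in size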
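Test compounds were applied to CHO-M1 cells previously cultured for 16–30 h at 2000 per well. A small lithium amount accompanied them; after 30 min at 37C, IP1 was quantified by TR-FRET.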
Tb PFK inh: qHTS Assay to Find Inhibitors of T. brucei phosphofructokinase | T. brucei PFK, ADP-Glo luminescence | hit rate 0.17% among 330,000 | ATP-dependent 6-phosphofructokinase (Trypanosoma brucei brucei), O15648 | Potency, µM (titrated, usually from 57.5 µM), without a hit: at the top dose activity, negative = inhibition, usual class: inhibitors;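 note: 0% = uninhibited 1x PFK enzyme wells and -100% = no-enzyme wells; nearly all actives have a fitted effect of over 60% in size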
Target sequence (O15648 whole entry, looked up): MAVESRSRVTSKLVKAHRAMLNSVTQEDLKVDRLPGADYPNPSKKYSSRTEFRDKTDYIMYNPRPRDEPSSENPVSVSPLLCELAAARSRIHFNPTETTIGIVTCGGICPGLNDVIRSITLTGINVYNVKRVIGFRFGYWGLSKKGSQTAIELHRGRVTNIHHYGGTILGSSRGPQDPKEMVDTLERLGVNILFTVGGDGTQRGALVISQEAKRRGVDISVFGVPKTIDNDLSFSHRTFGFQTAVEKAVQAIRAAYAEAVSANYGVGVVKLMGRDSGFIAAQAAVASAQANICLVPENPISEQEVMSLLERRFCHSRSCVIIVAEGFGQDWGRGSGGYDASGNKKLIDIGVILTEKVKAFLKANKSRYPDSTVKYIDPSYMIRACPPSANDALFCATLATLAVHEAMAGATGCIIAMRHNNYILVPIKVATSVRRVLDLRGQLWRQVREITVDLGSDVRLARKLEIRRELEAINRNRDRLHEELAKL
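1.25 nM PFK with 0.5 mM F6P and 0.1 mM ATP in 0.1 M TEA pH 8.0, 5 mM MgCl2, incubated 45 min at room temperature; ADP measured by ADP-Glo luminescence; compounds titrated up to 57 uM.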
* = called active by the depositor; ? = inconclusive; . = no result given; ! = repeats disagree; [ ] = another dose, or the depositor's remark. Unless noted, calls come from the whole dose curve; as a rule, active = well fitted curve in the direction sought with a large enough effect; inconclusive = small, poorly fitted or top-dose-only effect, or another doubt; inactive = no such curve, though single readings can be large; an effect the other way counts as inactive or inconclusive. Unless noted, % is set by controls: 0 for no effect and ±100 for the full control effect; potency is the fitted concentration of half-maximal effect.

SMILES	NPSR antagonist	GoLoco inh red	MBNL1-CUG inh	IMPase Li cell	Tb PFK inh
C[N+]1(CCCCCCC(=O)/C=N/O)CCCCCC1	1%[46.1 µM]	13µM*	5%	51%[38.3 µM]	6%
CN(C)C1C(=O)C(C(N)=O)C(=O)C2(O)C(=O)C3C(=O)c4c(O)ccc(Cl)c4C(O)C3CC12 (stereo not drawn)	.	6%	.	10µM*	.
CCn1c(CSc2nnc3ccccn23)nc2cc(C(=O)O)ccc21	-5%[46.1 µM]	4.5µM*	0%	4%[38.3 µM]	-5%
O=C(c1cc(S(=O)(=O)N2CCCC2)c(Cl)cc1Cl)N1CCCC1	.	.	-7%	.	5%
Cc1ccc(S(=O)(=O)N2CCOCC2)cc1NC(=O)COC(=O)/C=C/c1ccco1	.	.	.	.	-14%
CC1=CC(=O)c2c(O)ccc(O)c2C1=O	?	25µM*	?	24%	?
O=C1O[C@@H]([C@H](O)[C@H](O)[C@H](O)CO)[C@@H](O)[C@@H]1O	.	4%[14.2 µM]	.	5%	.
Cc1nnc(NC(=O)COc2ccccc2)s1	-2%[46.1 µM]	4%	-1%	13%[38.3 µM]	0%
C=CCc1cccc(/C=N/NC(=O)c2ccc3nc[nH]c3c2)c1O	.	.	10%	.	1%
CCOc1cc(-c2nc(-c3ccccc3)c(-c3cc([N+](=O)[O-])ccc3C)[nH]2)ccc1O	?	-15%	-8%	10%[38.3 µM]	.
COc1ccc(CS(=O)(=O)/C(Cl)=C(/Cl)C(=O)Nc2ccc(OC)nc2)cc1	6.3µM*	1%	-7%	11%[38.3 µM]	4%
Cc1ccc(CO/N=C\Cc2snc(Sc3ncc(C(F)(F)F)cc3Cl)c2C#N)cc1	10µM*	158%	5%	-10%[38.3 µM]	-2%
COc1cccc(CC(=O)N(CCC2=CCCCC2)c2c(N)n(Cc3ccccc3)c(=O)[nH]c2=O)c1	.	.	.	.	-4%
NS(=O)(=O)c1ccc(CNC(=O)c2cc(-c3cccnc3)nc3ccc(Cl)cc23)cc1	.	.	27%	.	3%
CN(C)c1ccc(NC(=O)c2ccc3nsnc3c2)cc1	-16%[46.1 µM]	13µM*	?	17%[38.3 µM]	-10%
Cc1ccc(Cl)cc1NC1=C/C(=N\S(=O)(=O)c2cccs2)c2ccccc2C1=O	?	67%	?	37%[38.3 µM]	0%
CCOc1ccccc1NC1=CC(=O)CC(c2ccccc2)C1 (stereo not drawn)	1.3µM*	10%	-11%	-6%[38.3 µM]	-3%
Cc1cc(F)cc(C)c1Cn1cnc2c(cnn2C(C)(C)C)c1=O	.	.	.	.	0%
Cc1cc(N2C(=O)C(O)=C(C(=O)c3ccc(C)o3)C2c2cccs2)no1 (stereo not drawn)	7.9µM*	17%	79%	10µM*	-2%
Cn1c(=O)c(-c2ccc(Cl)cc2)nc2cnc(Oc3ccccc3)nc21	.	16%	.	11µM*	.
Cc1cc(C)c(S(=O)(=O)/N=C2\C=C(Nc3ccc(C(=O)O)cc3)C(=O)c3ccccc32)c(C)c1	.	.	?	.	-21%
O=S(=O)(Nc1nc2ccccc2nc1Cl)c1ccc(Cl)cc1	-28%	10%	19%	-26%	2%
O=c1c2cccnc2[nH]c(=S)n1Cc1ccccc1	-5%	6%	-12%	10µM*	0%
Cc1c(Cc2ccccc2)c(=O)oc2cc(OC(C)C(=O)NCC3CCC(C(=O)O)CC3)c(Cl)cc12 (stereo not drawn)	.	.	3%	.	0%
CC1(c2ccccc2)CC(C)(C)N2C(=O)C3(C(C#N)=C(N)Oc4cc(O)ccc43)c3cccc1c32 (stereo not drawn)	?	7%	-4%	28%[38.3 µM]	1%
SMILES	NPSR antagonist	GoLoco inh red	MBNL1-CUG inh	IMPase Li cell	Tb PFK inh
Cc1nc2sccn2c(=O)c1S(=O)(=O)Nc1ccc(N2CCN(S(C)(=O)=O)CC2)cc1	.	.	-24%	.	-2%
Cc1ccn2nc(C(=O)OCC(=O)N(CC(C)C)C3CCS(=O)(=O)C3)nc2n1 (stereo not drawn)	.	.	.	.	-2%
Cc1ccc(-n2nc3c(=S)[nH]nc(C)c3c2C)cc1	?	8%	?	4.5µM*	-2%
CCOC(=O)c1c(C)[nH]c(C)c1C(=O)COC(=O)c1cccnc1SC	.	.	.	.	-1%
Cc1sc(NC(=O)CCl)c(C(=O)c2ccccc2)c1C	7.9µM*	-11%	?	65%[38.3 µM]	0%
O=c1cc2oc3cc(O)c(O)cc3c(-c3ccccc3O)c-2cc1O	11%[7.67 µM]	7.9µM*	.	.	?
CC1(C(=O)N2CCC(CC3CC(c4cccc(Br)c4)=NO3)(C(=O)NCC3CCCCC3)CC2)CC1 (stereo not drawn)	.	.	-5%	.	3%
Cc1nn2c3ccccc3n(CC(=O)c3cccs3)c2nc1=O	21%	8%	-4%	4µM*	-1%
CC(C)(C)C1CCC(OC(=O)C[N+]2(C)CCCC2)CC1 (stereo not drawn)	9%	7.1µM*	3%	14%	-5%
COc1ccc(-c2cnnn2-c2ccc(NC(=O)c3ccc(S(=O)(=O)N4CCCCC4)cc3)cc2)cc1OC	3.2µM*	-4%	.	3%	1%
COc1cccc(CN2CC(O)=C(c3nc(-c4ccc(Cl)cc4)cs3)C2=N)c1	-29%[46.1 µM]	58%	2%	5.6µM*	.
CCOc1cc(N2CCOCC2)c(OCC)cc1NC(=O)Cn1cnnn1	.	.	.	.	-8%
O=C(CCCOc1ccc(Br)cc1)Nc1nnc(C2CC2)s1	.	.	.	.	0%
CN1C[C@@H]2C(c3ccc(Cl)nc3)C3(c4ccccc4)CC2(C3)[C@H]1c1ccccc1 (stereo partly drawn)	4µM*	0%	10%	12%	-6%
C=CCOc1cccc(C2C(C(=O)c3ccc(C)o3)=C(O)C(=O)N2Cc2ccncc2)c1 (stereo not drawn)	2%[46.1 µM]	-7%	27%	11µM*	3%
CC(Cc1ccccc1)C(=O)NCCc1c[nH]c2ccccc12 (stereo not drawn)	.	3%	.	8%	.
Cc1ccc(NCc2n[nH]c(=S)n2Cc2ccccc2)cc1Cl	47%	19%	6%	21%	-7%
CC1=NN2C(=N)/C(=C\c3cc(C)n(-c4ccc(C)cc4)c3C)C(=O)N=C2S1	13µM*	-3%	-3%	.	1%
O=C(Nc1nnc(C2CC2)s1)c1cc2c(s1)CCCCCC2	?	6%	-2%	10µM*	0%
O=C(C1=C(O)C(=O)N(CCc2ccccc2)C1c1cccnc1)c1ccco1 (stereo not drawn)	?	58%	?	4.5µM*	-23%

Assay outcomes from PubChem.
